The results in this text go back to PubChem BioAssay (NCI).

The nature of assay [1]: NCI Yeast Anticancer Drug Screen. Data for the rad50 strain (AID 155).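 Also: 0% = growth of vehicle-only cultures of the same strain.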 The note with it: S. cerevisiae rad50 strain growth inhibition, hits give high values. Put shortly:
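DNA repair mutant yeast, compound exposure, growth read-out; inhibition is taken relative to vehicle.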

Assay [2] can be described thus: NCI Yeast Anticancer Drug Screen. Data for the mec2-1 strain (AID 157). The note with it: S. cerevisiae mec2-1 strain, hits give high values. Put shortly:
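Yeast mec2-1 mutant treated with compound. Readout: growth inhibition vs vehicle controls.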

A short description of assay [3]: NCI Yeast Anticancer Drug Screen. Data for the sgs1 mgt1 strain (AID 161).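 Also: 0% = growth of cultures given vehicle only.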 Particulars: S. cerevisiae sgs1 mgt1 strain, hits give high values. The essentials: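 Genetically altered yeast, compound exposure, growth inhibition relative to vehicle.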
Assay [4] is described as follows: NCI Yeast Anticancer Drug Screen. Data for the cln2 rad14 strain (AID 165).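 Also: 0% = growth equal to vehicle treated cultures.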 The note with it: S. cerevisiae cln2 rad14 strain, hits give high values. Put shortly: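 cln2 rad14 yeast strain; compound exposure; growth inhibition read vs vehicle controls.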
A short description of assay [5]: NCI Yeast Anticancer Drug Screen. Data for the bub3 strain (AID 167). The note with it: S. cerevisiae bub3 mutant strain, hits give high values. The essentials: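 In this screen, a yeast mutant lacking normal mitotic checkpoint function is challenged with compound. Relative growth versus vehicle gives the inhibition value.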
The nature of assay [6]: NCI Yeast Anticancer Drug Screen. Data for the mlh1 rad18 strain (AID 175). Particulars: S. cerevisiae mlh1 rad18 strain growth inhibition, hits give high values. Put shortly:
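Yeast w/ defined DNA-repair lesions; compound exposure; growth vs vehicle controls → % inhibition.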

Where [7] appears, read: at 5.0 µM (retest, dose inferred, filed as 0.5).
Setting [8] is: at 50.0 µM (retest, dose inferred, filed as 5.0).

Structures are written as SMILES. Compounds without any hit were thinned out: in the full panel of roughly 79,000, 15% have a hit. Values without a mark were called inactive. Active and inactive are the calls of the source. Rule as the data show it: active = growth inhibition above about 70%; inactive = the rest.

As to `CC(=O)Oc1c(Br)cc(Br)cc1Br`, the growth inhibition is 4% in assay [1] (setting [7]); -4% in assay [1] (setting [8]); 9.35% in assay [1] (at 50.0 µM); -5% in assay [2] (setting [7]); -34% in assay [2] (setting [8]); 6.7% in assay [2] (at 50.0 µM). The growth inhibition in assay [3] (setting [7]) was 10%; in assay [3] (setting [8]) it was 4%; in assay [3] (at 50.0 µM) it was 4.5%; in assay [4] (setting [7]), 2%; in assay [4] (setting [8]) it was -2%; in assay [4] (at 50.0 µM), 1.2%. For the same compound, the growth inhibition is 10% in assay [5] (setting [7]); 6% in assay [5] (setting [8]); 9.1% in assay [5] (at 50.0 µM); 13% in assay [6] (setting [7]); 20% in assay [6] (setting [8]); 0.9% in assay [6] (at 50.0 µM).
As to `CCCCCCCCCCCCCCCCCC[n+]1cccc(C(=O)c2ccccc2)c1`, the growth inhibition was 58% in assay [1] (setting [7]); 99% (active) in assay [1] (setting [8]); 99.3% (active) in assay [1] (at 50.0 µM); 92% (active) in assay [2] (setting [7]); 100% (active) in assay [2] (setting [8]); 99.5% (active) in assay [2] (at 50.0 µM). Also, the growth inhibition in assay [3] (setting [7]) was 97% (active); in assay [3] (setting [8]), 99% (active); in assay [3] (at 50.0 µM) it was 99.5% (active); in assay [4] (setting [7]), 56%; in assay [4] (setting [8]), 98% (active); in assay [4] (at 50.0 µM) it was 97.3% (active). Further, the growth inhibition in assay [5] (setting [7]) was 68%; in assay [5] (setting [8]), 99% (active); in assay [5] (at 50.0 µM), 98.7% (active); in assay [6] (setting [7]), 98% (active); in assay [6] (setting [8]), 99% (active); in assay [6] (at 50.0 µM), 99.5% (active).
Take `Oc1ccccc1C(Sc1nc2ccccc2s1)Sc1nc2ccccc2s1`: the growth inhibition was 4% in assay [1] (setting [7]); 97% (active) in assay [1] (setting [8]); 97.3% (active) in assay [1] (at 50.0 µM); 16% in assay [2] (setting [7]); 97% (active) in assay [2] (setting [8]); 95.8% (active) in assay [2] (at 50.0 µM). In addition, the growth inhibition in assay [3] (setting [7]) was 19%; in assay [3] (setting [8]), 97% (active); in assay [3] (at 50.0 µM) it was 97.2% (active); in assay [4] (setting [7]) it was -1%; in assay [4] (setting [8]) it was 93% (active); in assay [4] (at 50.0 µM), 72% (active). Also, the growth inhibition in assay [5] (setting [7]) was -3%; in assay [5] (setting [8]) it was 97% (active); in assay [5] (at 50.0 µM), 91% (active); in assay [6] (setting [7]), 3%; in assay [6] (setting [8]), 98% (active); in assay [6] (at 50.0 µM), 90% (active).
Consider `O=C(N/N=C/c1ccccc1O)C1Cc2ccccc2C1C(Cl)Cl` (stereo not given), for which the growth inhibition in assay [1] (setting [7]) is 51%; in assay [1] (setting [8]), 97% (active); in assay [1] (at 50.0 µM), 88% (active); in assay [2] (setting [7]), 36%; in assay [2] (setting [8]), 98% (active); in assay [2] (at 50.0 µM), 91.3% (active). In addition, the growth inhibition in assay [3] (setting [7]) was 47%; in assay [3] (setting [8]), 99% (active); in assay [3] (at 50.0 µM) it was 93% (active); in assay [4] (setting [7]), 31%; in assay [4] (setting [8]), 95% (active); in assay [4] (at 50.0 µM) it was 89.5% (active). In addition, the growth inhibition in assay [5] (setting [7]) was 45%; in assay [5] (setting [8]), 82% (active); in assay [5] (at 50.0 µM) it was 90.7% (active); in assay [6] (setting [7]) it was 59%; in assay [6] (setting [8]), 98% (active); in assay [6] (at 50.0 µM) it was 90.8% (active).
In the case of `O=C(O)CCCCCCC(=O)CCl`, the growth inhibition is 30% in assay [1] (setting [7]); 74% (active) in assay [1] (setting [8]); 72% (active) in assay [1] (at 50.0 µM); 22% in assay [2] (setting [7]); 82% (active) in assay [2] (setting [8]); 83.5% (active) in assay [2] (at 50.0 µM). The growth inhibition in assay [3] (setting [7]) was 24%; in assay [3] (setting [8]), 74% (active); in assay [3] (at 50.0 µM), 66.2%; in assay [4] (setting [7]) it was 25%; in assay [4] (setting [8]) it was 38%; in assay [4] (at 50.0 µM), 23.9%. The growth inhibition in assay [5] (setting [7]) was 30%; in assay [5] (setting [8]), 78% (active); in assay [5] (at 50.0 µM), 58.4%; in assay [6] (setting [7]), 19%; in assay [6] (setting [8]), 86% (active); in assay [6] (at 50.0 µM), 72.9% (active).
Regarding `CC(C)C(=O)c1ccc([N+](=O)[O-])o1`, the growth inhibition in assay [1] (setting [7]) is 2%; in assay [1] (setting [8]), 97% (active); in assay [1] (at 50.0 µM), 98.8% (active); in assay [2] (setting [7]), 11%; in assay [2] (setting [8]), 97% (active); in assay [2] (at 50.0 µM), 99% (active). The growth inhibition is 8% in assay [3] (setting [7]); 96% (active) in assay [3] (setting [8]); 97.7% (active) in assay [3] (at 50.0 µM); -3% in assay [4] (setting [7]); 99% (active) in assay [4] (setting [8]); 97.3% (active) in assay [4] (at 50.0 µM). The growth inhibition in assay [5] (setting [7]) is 1%; in assay [5] (setting [8]), 97% (active); in assay [5] (at 50.0 µM), 99.1% (active); in assay [6] (setting [7]), 6%; in assay [6] (setting [8]), 98% (active); in assay [6] (at 50.0 µM), 98.5% (active).
Consider `C/C(CCC(=O)O)=N/Nc1ccc(C(=O)O)cc1`, for which the growth inhibition was 11% in assay [1] (setting [7]); 74% (active) in assay [1] (setting [8]); 66% in assay [1] (at 50.0 µM); 0% in assay [2] (setting [7]); 71% (active) in assay [2] (setting [8]); 5.4% in assay [2] (at 50.0 µM). Moreover, the growth inhibition in assay [3] (setting [7]) is 1%; in assay [3] (setting [8]) it was 64%; in assay [3] (at 50.0 µM) it was 17.9%; in assay [4] (setting [7]), 7%; in assay [4] (setting [8]), 91% (active); in assay [4] (at 50.0 µM), 5.85%. Further, the growth inhibition in assay [5] (setting [7]) is 2%; in assay [5] (setting [8]), 91% (active); in assay [5] (at 50.0 µM), 31.4%; in assay [6] (setting [7]), 5%; in assay [6] (setting [8]), 89% (active); in assay [6] (at 50.0 µM), 23.7%.
For `CCCCCCCCCCC[N+](C)(C)CCCCCC[N+](C)(C)CCCCCCCCCCC`, the growth inhibition in assay [1] (setting [7]) was 92% (active); in assay [1] (setting [8]), 98% (active); in assay [1] (at 50.0 µM), 88.6% (active); in assay [2] (setting [7]) it was 97% (active); in assay [2] (setting [8]), 99% (active); in assay [2] (at 50.0 µM) it was 91% (active). Moreover, the growth inhibition is 99% (active) in assay [3] (setting [7]); 99% (active) in assay [3] (setting [8]); 90.9% (active) in assay [3] (at 50.0 µM); 96% (active) in assay [4] (setting [7]); 99% (active) in assay [4] (setting [8]); 90.3% (active) in assay [4] (at 50.0 µM). Also, the growth inhibition in assay [5] (setting [7]) was 99% (active); in assay [5] (setting [8]), 100% (active); in assay [5] (at 50.0 µM) it was 88.4% (active); in assay [6] (setting [7]), 97% (active); in assay [6] (setting [8]), 99% (active); in assay [6] (at 50.0 µM), 90.2% (active).
Take `ClC(Cl)(Cl)C(c1ccccc1)c1ccccc1`: the growth inhibition in assay [1] (setting [7]) was 3%; in assay [1] (setting [8]), 30%; in assay [1] (at 50.0 µM) it was 76.8% (active); in assay [2] (setting [7]) it was 0%; in assay [2] (setting [8]), 12%; in assay [2] (at 50.0 µM), 38.5%. Besides, the growth inhibition in assay [3] (setting [7]) was 3%; in assay [3] (setting [8]), 42%; in assay [3] (at 50.0 µM), 71.1% (active); in assay [4] (setting [7]) it was 4%; in assay [4] (setting [8]) it was -3%; in assay [4] (at 50.0 µM) it was -17.2%. Also, the growth inhibition was -5% in assay [5] (setting [7]); 5% in assay [5] (setting [8]); 16.4% in assay [5] (at 50.0 µM); 16% in assay [6] (setting [7]); 15% in assay [6] (setting [8]); 73.8% (active) in assay [6] (at 50.0 µM).
Consider `COc1ccc(Cc2c3ccccc3cc[n+]2C)cc1Oc1ccc(Cc2c3ccccc3cc[n+]2C)cc1`, for which the growth inhibition in assay [1] (setting [7]) was 2%; in assay [1] (setting [8]) it was 87% (active); in assay [1] (at 50.0 µM), 51.5%; in assay [2] (setting [7]), -1%; in assay [2] (setting [8]), 92% (active); in assay [2] (at 50.0 µM), 43.8%. For the same compound, the growth inhibition in assay [3] (setting [7]) is 2%; in assay [3] (setting [8]), 93% (active); in assay [3] (at 50.0 µM) it was 76.5% (active); in assay [4] (setting [7]), -14%; in assay [4] (setting [8]) it was 84% (active); in assay [4] (at 50.0 µM), -26.7%. Also, the growth inhibition in assay [5] (setting [7]) was -2%; in assay [5] (setting [8]), 96% (active); in assay [5] (at 50.0 µM), 40.9%; in assay [6] (setting [7]), -2%; in assay [6] (setting [8]) it was 96% (active); in assay [6] (at 50.0 µM), 85.9% (active).
